Only some compounds are listed: those with a hit (about 1.5% of all), similar ones and a draw of the others.
MEX-5 binding – MEX-5 zinc finger RNA-binding disruptors – biochemical, C. elegans, fluorescence polarization, MLPCN library, primary screen; actives 0.38% (n = 300,000); Zinc finger protein mex-5 (Caenorhabditis elegans), Q9XUB2; activity score (negative = inhibition of binding), % at 10 µM; MEX-5/FITC-TCR2 RNA binding; active compounds read low; AID 1832, 2009;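 active = inhibition past about -25% in most replicates, and total fluorescence under double the plate's negative control median, limit read from the data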;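 note: 0% = DMSO and -100% = 5 µM competing unlabeled TCR2 RNA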
GLD-1 TGE inh – GLD-1/TGE RNA complex disruptors, primary screen, biochemical, fluorescence polarization; Female germline-specific tumor suppressor gld-1 (Caenorhabditis elegans), Q17339; purified GLD-1 + fluorescein TGE RNA; inhibition, % at 5.96 µM; actives 0.44% (n = 320,000); AID 2280, 2010;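 active = percent inhibition above a per-plate cutoff, the plate mean of test compounds plus 3 SD, cut at about 30% in these data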;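 note: 0% = DMSO wells with GLD-1 and probe and 100% = wells lacking GLD-1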
E coli Lon inh – inhibitors of E. coli Lon protease, primary screen, biochemical, fluorescence polarization; P0A9M0; purified E. coli Lon protease; inhibition, % at 7.94 µM; actives 0.42% (n = 360,000); AID 602123, 2011; in the data active = inhibition above about 13%, passing the limit was not always enough;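 note: 0% = enzyme with probe and DMSO and 100% = no enzyme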
EBV gp42 inh – Epstein-Barr virus gp42 inhibitors, primary screen, biochemical, uHTS, fluorescence polarization; Fluorescence polarization binding assay, mP read-out; actives 0.42% (n = 220,000); AID 1085, 2008; Glycoprotein 42 (Epstein-Barr virus (strain AG876)), Q1HVG2; inhibition, % (tested at 21.74 µM); in the data active = inhibition above about 50%
Target sequence (Q1HVG2 whole entry, looked up): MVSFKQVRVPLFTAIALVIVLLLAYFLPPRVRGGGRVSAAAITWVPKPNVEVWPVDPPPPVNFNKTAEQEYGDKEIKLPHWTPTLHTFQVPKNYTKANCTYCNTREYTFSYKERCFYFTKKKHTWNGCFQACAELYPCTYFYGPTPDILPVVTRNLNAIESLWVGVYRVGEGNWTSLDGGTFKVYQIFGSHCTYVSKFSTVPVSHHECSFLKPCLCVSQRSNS
MCL1-BIM inh – inhibitors of MCL1 binding to BIM-BH3, primary screen, biochemical, fluorescence polarization. Induced myeloid leukemia cell differentiation protein Mcl-1 (Homo sapiens), Q07820. GST-MCL1 / FITC-Bim-BH3 fluorescence polarization. inhibition, % at 10.9 µM. actives 0.68% (n = 320,000). AID 2057, 2009;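 active = inhibition above the mean inhibition of all tested compounds plus 3 SD, set per campaign, cut at about 40% in these data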;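 note: 0% = DMSO wells and 100% = unlabeled Bim-BH3 peptide control; higher means more loss of mP so more displacement of Bim peptide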
Bcl-xL primary – inhibitors of human Bcl-xL, primary screen, biochemical, fluorescence polarization, HTS; inhibition, % at 10.9 µM; AID 2129, 2009; actives 0.7% (n = 320,000); GST-Bcl-xL / FITC-Bim BH3 peptide fluorescence polarization;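 active = inhibition above the mean of all tested compounds plus 3 SD, cutoff set per campaign, cut at about 30% in these data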;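 note: 0% = DMSO wells and 100% = unlabeled Bim-BH3 peptide competitor; inhibitors lower millipolarization by displacing the labeled peptide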
Target sequence (Q07817 whole entry, looked up): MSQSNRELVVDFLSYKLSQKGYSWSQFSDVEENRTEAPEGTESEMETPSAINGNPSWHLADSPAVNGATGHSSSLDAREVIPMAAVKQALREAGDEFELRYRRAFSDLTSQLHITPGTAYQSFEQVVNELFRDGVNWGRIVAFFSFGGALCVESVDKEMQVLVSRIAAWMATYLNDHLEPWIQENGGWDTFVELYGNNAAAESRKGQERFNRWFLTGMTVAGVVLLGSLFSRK
eLon confirm – E. coli Lon protease inhibitor retest, confirmation, biochemical, fluorescence polarization; AID 602230, 2012; inhibition, % at 7.94 µM; purified E. coli Lon; actives 31% (n = 1,400); shares compounds with E coli Lon inh; in the data active = inhibition above about 16%;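 note: 0% = enzyme with probe and DMSO and 100% = no enzyme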
* marks the source's active call; other numbers are inactive results; / = not tested or not shown.

SMILES	MEX-5 binding	GLD-1 TGE inh	E coli Lon inh	EBV gp42 inh	MCL1-BIM inh	Bcl-xL primary	eLon confirm
CCCC(=O)NC(c1ccc(OC)c(OC)c1)c1cc(Cl)c2cccnc2c1O (stereo not drawn)	-2.9	-0.4	16.8*	12.6	30.9	18.4	47.6*
O=C(COC(=O)c1ccco1)Nc1nc2c(F)c(F)c(F)cc2s1	0.5	0.8	-4.6	/	5.5	-0.4	/
COc1ccc(CCN(C)S(=O)(=O)c2cn(C)c(=O)n(C)c2=O)cc1OC	/	-1.3	-6.6	/	-6.9	-3.3	/
C[C@@H]1CN([C@H](C)CO)C(=O)CCCn2nncc2CO[C@H]1CN(C)S(=O)(=O)c1ccccc1F	/	/	-4.0	/	/	/	/
Cc1nnc(N2C(=O)c3cccc4c([N+](=O)[O-])ccc(c34)C2=O)s1	-1.6	6.1	15.1*	/	16.1	15.2	13.3
Cc1nc(N2CCOCC2)sc1C=O	-1.6	7.5	20.2*	-7.4	-3.7	2.8	-5.9
CC1(C)Cc2c(c(-c3ccccc3Cl)[nH]c(=O)c2C#N)CO1	0.4	4.5	-5.3	-6.1	7.9	3.2	/
COCCN(C(=O)C1=COCCO1)c1c(N)n(CC(C)C)c(=O)[nH]c1=O	/	17.6	23.7*	/	4.0	12.1	6.6
CCCCn1c(-c2ccc(Cl)c(Cl)c2)nc2cc3[nH]c(=O)c(C(C)C)nc3cc21	-0.1	14.9	6.9	/	33.5	21.5	/
CCOCCCNC(=O)c1cc2c(=O)n3cccc(C)c3nc2n1C	-1.4	5.0	-1.9	/	17.4	17.5	/
CCOc1ccc(N=Cc2ccc([N+](=O)[O-])cc2)c(O)c1	/	/	43.0*	/	/	/	1.4
CCNC(=O)C1CCCN(C(=O)c2ccc3ccccc3c2)CC1 (stereo not drawn)	/	/	-0.9	/	/	/	/
COc1cccc(CN(C)C(=O)c2cc(-c3ccc(OC)c(OC)c3)nc3ccccc23)c1	-2.7	/	20.2*	/	/	/	-1.9
COC(=O)c1ccccc1NC(=S)NC(=O)c1ccccc1	-0.3	0.0	15.9*	-6.2	8.5	-3.6	9.5
CCCCC(Sc1nc(N)c(NC(=O)c2ccc(OCC)cc2)c(=O)[nH]1)C(=O)O (stereo not drawn)	-3.4	2.6	-2.1	-13.6	12.6	8.8	/
COc1cccc(C2=CC(=O)CC(C)(C)C2=O)c1	/	/	11.8*	/	/	/	-13.2
O=C(NCCc1ccccc1)C(=O)c1c(-c2ccccc2)cc2ccccn12	0.6	-0.6	-4.6	-13.8	3.7	1.5	/
CCN1CC=C2C(C#N)=C(N)C(C#N)(C#N)C(CCc3ccccc3)C2C1 (stereo not drawn)	/	109.5*	26.6*	81.1*	182.8*	155.3*	20.6*
O=C1c2cccc3c([N+](=O)[O-])ccc(c23)C(=O)N1Cc1cccnc1	-14.7	/	50.9*	122.6*	/	/	74.7*
Clc1ccc(N2O[C@H]3C=C[C@@H]2C3)nc1	/	/	61.0*	/	/	/	128.8*
Cc1ccc(-c2cc(C(=O)Nc3c(C)n(C)n(-c4ccccc4)c3=O)[nH]n2)c(O)c1	-1.0	6.0	15.3*	0.4	-5.5	2.9	0.3
O=C(O)CSc1nnc(-c2ccc(Cl)cc2Cl)n1-c1ccccc1	3.6	-3.4	-4.4	/	-17.3	-5.2	/
C[C@H]1CN([C@@H](C)CO)C(=O)CCCn2nncc2CO[C@H]1CN(C)S(=O)(=O)c1cccc(F)c1	/	/	13.0*	/	/	/	-13.8
COc1ccc(NC(=O)C2CCCN(S(=O)(=O)c3ccccc3)C2)c(OC)c1 (stereo not drawn)	0.9	2.5	3.5	/	6.2	3.0	/
COc1ccc(NC(=O)CN(C)C(=O)/C=C/c2ccc(OCc3ccccc3)cc2)cc1	0.7	5.2	19.2*	/	-8.2	-0.2	-7.7
Cc1ccccc1-n1ccnc1SCC(=O)Nc1cccc(S(=O)(=O)NC2=NCCC2)c1	/	2.3	16.7*	/	/	/	-1.5
Cn1nc(C(=O)OCC(=O)Nc2cccc(S(=O)(=O)N3CCCC3)c2)c2ccccc2c1=O	-2.0	-5.9	-2.1	-16.2	9.5	4.9	/
CS(=O)(=O)N(CC(=O)Nc1ccccc1C(=O)N1CCCC1)c1ccccc1Br	0.5	-4.3	6.2	/	3.4	3.8	/
COc1ccc(-c2ccc(C(=O)N3CCOCC3)c3occc23)c(C)c1	/	/	22.8*	/	/	/	-0.5

Screens from PubChem.
